Reference: paper PMC5700166
Substitutions are numbered along the chain they refer to.

What was measured:
Test in all cases: protein-binding microarray (PBM); PBM: ~300 nM protein, 6 mM HEPES pH 7.8, 80 mM KCl, 0.5 mM EDTA, 0.5 mM EGTA, 6% glycerol, 35 ng/ul poly-dIdC, 1% milk, 1 h, room temperature; Ap Aiptasia and Nv Nematostella (sea anemones) / Co Capsaspora / Aq Amphimedon (sponge) / Dm Drosophila / Hu human; RHD is the Rel homology domain; high values mean tight binding
Conditions in all cases: dsDNA, one strand shown
GST-Ap-NF-kB RHD = target: T1, GST-Ap-NF-kB RHD (Exaiptasia pallida (Aiptasia), UniProt A0A913YAJ5 2-422)
T1 sequence: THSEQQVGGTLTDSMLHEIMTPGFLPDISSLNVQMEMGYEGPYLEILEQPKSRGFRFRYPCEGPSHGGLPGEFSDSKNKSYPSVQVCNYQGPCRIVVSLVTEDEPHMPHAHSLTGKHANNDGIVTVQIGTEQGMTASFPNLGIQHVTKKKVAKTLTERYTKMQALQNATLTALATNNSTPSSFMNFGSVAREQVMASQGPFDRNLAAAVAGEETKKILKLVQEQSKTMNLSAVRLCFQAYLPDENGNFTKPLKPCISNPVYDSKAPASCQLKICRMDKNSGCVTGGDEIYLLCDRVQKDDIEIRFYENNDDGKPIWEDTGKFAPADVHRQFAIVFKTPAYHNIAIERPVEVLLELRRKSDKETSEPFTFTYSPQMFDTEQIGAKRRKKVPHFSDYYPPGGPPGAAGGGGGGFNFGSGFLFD

[1] = target: T2, GST-Nv-NF-kB (Cys allele) (Nematostella vectensis, UniProt E5G601 2-411)
T2 sequence: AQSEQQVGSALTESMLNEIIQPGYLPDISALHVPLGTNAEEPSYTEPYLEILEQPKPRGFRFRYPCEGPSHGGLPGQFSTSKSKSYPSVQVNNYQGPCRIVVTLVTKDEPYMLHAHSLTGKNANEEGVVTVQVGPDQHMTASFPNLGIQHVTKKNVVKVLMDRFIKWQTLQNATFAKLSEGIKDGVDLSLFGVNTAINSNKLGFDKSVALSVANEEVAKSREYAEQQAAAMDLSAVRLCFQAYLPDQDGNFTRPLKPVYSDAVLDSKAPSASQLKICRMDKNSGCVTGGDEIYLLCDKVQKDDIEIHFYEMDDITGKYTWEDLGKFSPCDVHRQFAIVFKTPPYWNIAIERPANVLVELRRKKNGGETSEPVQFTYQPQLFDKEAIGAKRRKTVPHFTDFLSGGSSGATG

[2] = target: T3, GST-Nv-NF-kB (Ser allele) (Nematostella vectensis, UniProt A7UNT2 2-411)
T3 sequence: T2 sequence with Q21R, C66S, S207N, E215Q, V217A, E225K, A268E, D399E

GST-Co-NF-kB = target: T4, GST-Co-NF-kB (Capsaspora owczarzaki, UniProt F1ARL5 200-546)
T4 sequence: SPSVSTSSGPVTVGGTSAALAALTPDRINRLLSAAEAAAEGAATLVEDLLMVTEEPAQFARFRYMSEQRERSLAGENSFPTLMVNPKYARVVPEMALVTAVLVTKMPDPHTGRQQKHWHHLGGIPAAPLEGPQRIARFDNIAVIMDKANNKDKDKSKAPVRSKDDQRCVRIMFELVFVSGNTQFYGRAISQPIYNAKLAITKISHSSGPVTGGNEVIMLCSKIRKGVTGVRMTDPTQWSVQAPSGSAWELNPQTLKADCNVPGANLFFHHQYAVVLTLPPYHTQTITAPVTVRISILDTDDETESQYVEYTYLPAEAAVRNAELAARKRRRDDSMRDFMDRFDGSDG

GST-Dm-Relish = target: T5, GST-Dm-Relish (Drosophila melanogaster, UniProt Q94527 99-473)
T5 sequence: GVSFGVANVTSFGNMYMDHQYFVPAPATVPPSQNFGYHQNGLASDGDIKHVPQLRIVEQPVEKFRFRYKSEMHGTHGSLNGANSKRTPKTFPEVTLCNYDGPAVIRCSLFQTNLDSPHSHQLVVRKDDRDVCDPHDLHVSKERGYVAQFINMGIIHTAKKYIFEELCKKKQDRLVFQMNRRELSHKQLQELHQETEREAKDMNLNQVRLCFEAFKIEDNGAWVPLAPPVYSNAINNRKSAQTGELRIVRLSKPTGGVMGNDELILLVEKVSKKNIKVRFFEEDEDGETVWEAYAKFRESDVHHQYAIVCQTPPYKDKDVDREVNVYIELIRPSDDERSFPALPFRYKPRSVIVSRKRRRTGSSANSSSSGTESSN

GST-Aq-NF-kB = target: T6, GST-Aq-NF-kB (Amphimedon queenslandica, UniProt A9Y5G7 2-389)
T6 sequence: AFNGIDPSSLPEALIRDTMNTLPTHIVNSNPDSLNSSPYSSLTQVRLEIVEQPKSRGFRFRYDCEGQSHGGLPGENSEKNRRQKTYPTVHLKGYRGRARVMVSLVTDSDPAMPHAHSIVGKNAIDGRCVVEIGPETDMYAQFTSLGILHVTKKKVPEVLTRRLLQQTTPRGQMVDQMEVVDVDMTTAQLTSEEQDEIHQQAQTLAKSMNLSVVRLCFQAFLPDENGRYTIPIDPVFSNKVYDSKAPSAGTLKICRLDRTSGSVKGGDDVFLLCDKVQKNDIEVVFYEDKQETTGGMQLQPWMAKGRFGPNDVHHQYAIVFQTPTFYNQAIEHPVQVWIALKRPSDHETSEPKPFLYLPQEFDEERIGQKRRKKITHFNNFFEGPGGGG

GST-Hu-p50 = GST-Hu-p50 (Homo sapiens, UniProt P19838 7-356)
GST-Hu-p50, sequence (P19838 7-356): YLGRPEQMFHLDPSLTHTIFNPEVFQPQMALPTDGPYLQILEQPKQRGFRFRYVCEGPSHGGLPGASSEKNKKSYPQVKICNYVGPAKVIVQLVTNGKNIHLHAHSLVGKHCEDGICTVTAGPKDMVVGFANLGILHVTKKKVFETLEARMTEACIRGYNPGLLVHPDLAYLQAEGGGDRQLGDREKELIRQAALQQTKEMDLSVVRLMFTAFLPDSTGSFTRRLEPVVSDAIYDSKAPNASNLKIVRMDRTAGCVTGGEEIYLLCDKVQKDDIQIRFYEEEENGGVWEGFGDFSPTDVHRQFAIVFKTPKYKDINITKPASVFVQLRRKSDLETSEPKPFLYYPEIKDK

Sequence	binding signal (GST-Ap-NF-kB RHD)	binding signal [1]	binding signal [2]	binding signal (GST-Co-NF-kB)	binding signal (GST-Dm-Relish)	binding signal (GST-Aq-NF-kB)	binding signal (GST-Hu-p50)
CCGATTAACATCACCAACCCCCCTGATGTTAATCGGGTCTTGATTCGCTTGACGCTGCTG	5.65 z-score	3.47 z-score	4.4 z-score	3.02 z-score	5.37 z-score	3.88 z-score	4.51 z-score
CCGATTAACATCAAGGGGAAATCTGATGTTAATCGGGTCTTGATTCGCTTGACGCTGCTG	8.38 z-score	9.53 z-score	12.2 z-score	7.59 z-score	6.04 z-score	6.89 z-score	7.08 z-score
CCGATTAACATCAGAATTTCCCATGATGTTAATCGGGTCTTGATTCGCTTGACGCTGCTG	3.88 z-score	5.46 z-score	4.83 z-score	4.63 z-score	3.42 z-score	5.17 z-score	4.04 z-score
CCGATTAACATCAGATTTTCCCCTGATGTTAATCGGGTCTTGATTCGCTTGACGCTGCTG	8 z-score	8.78 z-score	11 z-score	9.39 z-score	4.94 z-score	7.27 z-score	6.35 z-score
CCGATTAACATCAAGGATTCCCCTGATGTTAATCGGGTCTTGATTCGCTTGACGCTGCTG	9.7 z-score	10.5 z-score	10 z-score	6.56 z-score	9.55 z-score	7.75 z-score	6.89 z-score
CCGATTAACATCAATCTCCCCCCTGATGTTAATCGGGTCTTGATTCGCTTGACGCTGCTG	7.54 z-score	5.24 z-score	7.29 z-score	8.72 z-score	4.23 z-score	5.63 z-score	6.63 z-score
CCGATTAACATCAATCCCCACATTGATGTTAATCGGGTCTTGATTCGCTTGACGCTGCTG	3.58 z-score	4.03 z-score	3.93 z-score	2.61 z-score	2.63 z-score	2.58 z-score	3.86 z-score
CCGATTAACATCAAAACCCCCCGTGATGTTAATCGGGTCTTGATTCGCTTGACGCTGCTG	8.43 z-score	6.29 z-score	7.17 z-score	5.04 z-score	10.2 z-score	7.07 z-score	6.96 z-score
CCGATTAACATCAAATTTCCCGATGATGTTAATCGGGTCTTGATTCGCTTGACGCTGCTG	3.04 z-score	4.4 z-score	3.94 z-score	4.24 z-score	2.2 z-score	4.21 z-score	3.9 z-score
CCGATTAACATCACGGGGGTTCCTGATGTTAATCGGGTCTTGATTCGCTTGACGCTGCTG	9.11 z-score	5.77 z-score	4.99 z-score	2.92 z-score	9.73 z-score	6.72 z-score	5.25 z-score
CCGATTAACATCAAAATCCCAGTTGATGTTAATCGGGTCTTGATTCGCTTGACGCTGCTG	1.67 z-score	1.47 z-score	1.74 z-score	1.27 z-score	5.96 z-score	1.75 z-score	1.82 z-score
CCGATTAACATCAGGGAGTACCCTGATGTTAATCGGGTCTTGATTCGCTTGACGCTGCTG	5.7 z-score	4.14 z-score	3.49 z-score	1.84 z-score	8.1 z-score	6.66 z-score	3.38 z-score
CCGATTAACATCAGGACGTCCCCTGATGTTAATCGGGTCTTGATTCGCTTGACGCTGCTG	7.08 z-score	6.03 z-score	4.26 z-score	2.18 z-score	5.29 z-score	7.4 z-score	4.57 z-score
CCGATTAACATCACTAGTTTCCCTGATGTTAATCGGGTCTTGATTCGCTTGACGCTGCTG	3.06 z-score	3.43 z-score	4.61 z-score	4.16 z-score	1.28 z-score	3.03 z-score	2.26 z-score
CCGATTAACATCAGAGATTCCCCTGATGTTAATCGGGTCTTGATTCGCTTGACGCTGCTG	8.42 z-score	9.61 z-score	10.1 z-score	6.66 z-score	6.36 z-score	7.04 z-score	6.76 z-score
CCGATTAACATCAGAAAATACCCTGATGTTAATCGGGTCTTGATTCGCTTGACGCTGCTG	5.86 z-score	8.27 z-score	7.72 z-score	1.93 z-score	6.76 z-score	7.37 z-score	6.32 z-score
CCGATTAACATCAGGGAATTGCATGATGTTAATCGGGTCTTGATTCGCTTGACGCTGCTG	2.48 z-score	4.23 z-score	4.1 z-score	2.6 z-score	1.11 z-score	3.49 z-score	3.1 z-score
CCGATTAACATCAGGGGGGAATATGATGTTAATCGGGTCTTGATTCGCTTGACGCTGCTG	7.1 z-score	6.54 z-score	7.41 z-score	10.2 z-score	5.21 z-score	6.44 z-score	6.79 z-score
CCGATTAACATCAACAAAATCCCTGATGTTAATCGGGTCTTGATTCGCTTGACGCTGCTG	3.4 z-score	3.64 z-score	3.66 z-score	1.89 z-score	6.66 z-score	3.47 z-score	2.65 z-score
CCGATTAACATCAGAGCCCCCCCTGATGTTAATCGGGTCTTGATTCGCTTGACGCTGCTG	4.71 z-score	3.96 z-score	3.31 z-score	3.1 z-score	4.58 z-score	4.2 z-score	3.47 z-score
CCGATTAACATCACAAAAGTCCCTGATGTTAATCGGGTCTTGATTCGCTTGACGCTGCTG	7.21 z-score	9.22 z-score	9.85 z-score	2.27 z-score	7.55 z-score	7.54 z-score	6.52 z-score
CCGATTAACATCAAAATTCCCCGTGATGTTAATCGGGTCTTGATTCGCTTGACGCTGCTG	9.41 z-score	11.3 z-score	11.6 z-score	10.6 z-score	8.96 z-score	8.42 z-score	7.28 z-score
CCGATTAACATCAGAAACACCCCTGATGTTAATCGGGTCTTGATTCGCTTGACGCTGCTG	3.57 z-score	2.68 z-score	2.16 z-score	3.34 z-score	3.56 z-score	3.93 z-score	3.61 z-score
CCGATTAACATCAGGGGGTGGTATGATGTTAATCGGGTCTTGATTCGCTTGACGCTGCTG	3.21 z-score	2.77 z-score	3.98 z-score	2.91 z-score	2.01 z-score	3.38 z-score	3.67 z-score
